In PubChem BioAssay (EPA / NIEHS):
Calls of active or inactive are those of the source. How the source made its calls: active means hit-call score of the fitted dose curve at least 0.9, where 1 is the maximum; inactive means score below 0.9.

Experiments:
[1] = ATG_CRE_CIS: Attagene CIS-FACTORIAL HepG2 Assay for human cAMP Responsive Element (CRE) binding protein 3 (AID 2282926); settings: HepG2 CRE cis-reporter, Attagene multiplexed mRNA; actives raise or lower the signal
Outline: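 Human liver HepG2, transient MRTU transfection, 24 h compound exposure. Total RNA → oligo(dT) RT → PCR → 6-FAM primer extension → HpaI cut → CE. Activity called both directions vs DMSO.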

[2] = biological target: CCAAT/enhancer-binding protein beta (Homo sapiens) (UniProt P17676); test: ATG_C_EBP_CIS: Attagene CIS-FACTORIAL HepG2 Assay for human CCAAT/Enhancer Binding Protein (C/EBP) beta (AID 2282927); settings: HepG2 Attagene cis-factorial transcription factor reporter; actives raise or lower the signal
Sequence of CCAAT/enhancer-binding protein beta (Homo sapiens) (P17676 whole entry, looked up): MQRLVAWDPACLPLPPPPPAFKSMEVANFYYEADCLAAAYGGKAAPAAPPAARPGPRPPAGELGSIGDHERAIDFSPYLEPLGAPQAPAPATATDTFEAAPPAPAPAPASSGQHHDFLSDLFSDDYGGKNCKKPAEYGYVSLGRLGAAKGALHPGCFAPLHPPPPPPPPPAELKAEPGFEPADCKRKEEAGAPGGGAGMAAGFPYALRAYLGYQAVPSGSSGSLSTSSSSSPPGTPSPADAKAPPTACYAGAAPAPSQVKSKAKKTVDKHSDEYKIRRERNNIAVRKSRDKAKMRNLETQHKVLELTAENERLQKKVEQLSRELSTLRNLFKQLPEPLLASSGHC
Outline: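 Following a 24 h incubation with test chemical, transfected HepG2 cells yielded RNA whose reporter transcripts were quantified by RT-PCR and fluorescent capillary electrophoresis, with DMSO serving as baseline for bidirectional fitting.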

[3] = ATG_CMV_CIS: Attagene CIS-FACTORIAL HepG2 Assay for human CMV (Internal Marker) (AID 2282928); settings: HepG2 CMV promoter reporter, transcription factor profiling; actives raise or lower the signal;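 further: endpoint acts as a background internal control marker rather than a target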
Outline: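 HepG2 cells transiently transfected with multiple cis-regulated reporter units; 24 h compound exposure. Reporter mRNA quantified by RT-PCR, 6-FAM primer-extension labeling, HpaI digestion and capillary electrophoresis; bidirectional fitting against DMSO baseline.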

[4] = ATG_DR4_LXR_CIS: Attagene CIS-FACTORIAL HepG2 Assay for human Liver X Receptor (LXR), DR4 submotif (AID 2282929); settings: HepG2 Attagene DR4 cis-reporter, mRNA transcription; actives raise or lower the signal
Outline: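 Cells were transfected with multiple reporter transcription units, exposed to chemicals for 24 hours, then lysed for RNA. Reporter mRNA induction was measured by RT-PCR with capillary electrophoresis detection and fitted in both directions relative to DMSO.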

[5] = biological target: Aryl hydrocarbon receptor (Homo sapiens) (UniProt P35869); test: ATG_Ahr_CIS: Attagene CIS-FACTORIAL HepG2 Assay for human Aryl Hydrocarbon Receptor (Ahr) (AID 2282930); settings: HepG2 AhR cis-factorial reporter transcription; actives raise or lower the signal
Sequence of Aryl hydrocarbon receptor (Homo sapiens) (P35869 whole entry, looked up): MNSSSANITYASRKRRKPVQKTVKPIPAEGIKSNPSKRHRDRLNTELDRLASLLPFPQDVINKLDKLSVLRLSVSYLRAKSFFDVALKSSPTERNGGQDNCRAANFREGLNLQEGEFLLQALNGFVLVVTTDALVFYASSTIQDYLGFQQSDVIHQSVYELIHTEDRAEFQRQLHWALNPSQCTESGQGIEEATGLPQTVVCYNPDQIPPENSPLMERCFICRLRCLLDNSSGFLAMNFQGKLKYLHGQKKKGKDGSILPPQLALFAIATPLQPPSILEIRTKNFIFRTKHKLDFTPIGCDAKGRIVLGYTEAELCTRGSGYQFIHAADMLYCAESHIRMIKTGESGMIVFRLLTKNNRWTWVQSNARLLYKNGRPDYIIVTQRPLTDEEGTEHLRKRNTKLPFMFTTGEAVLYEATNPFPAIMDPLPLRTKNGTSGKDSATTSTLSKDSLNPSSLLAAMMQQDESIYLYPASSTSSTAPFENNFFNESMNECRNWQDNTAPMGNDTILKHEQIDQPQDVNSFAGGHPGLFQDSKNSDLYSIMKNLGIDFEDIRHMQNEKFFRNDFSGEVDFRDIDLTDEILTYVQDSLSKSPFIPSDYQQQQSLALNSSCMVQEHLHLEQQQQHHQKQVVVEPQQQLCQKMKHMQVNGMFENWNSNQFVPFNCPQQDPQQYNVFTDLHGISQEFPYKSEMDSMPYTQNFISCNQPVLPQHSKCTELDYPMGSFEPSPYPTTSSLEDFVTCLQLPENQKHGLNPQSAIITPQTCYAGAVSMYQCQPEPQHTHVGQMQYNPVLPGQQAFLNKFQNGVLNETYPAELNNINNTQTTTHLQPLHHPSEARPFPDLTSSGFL
Outline: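 Values derive from bidirectional fitting against DMSO negative control. Underlying signal: cis-element reporter mRNA in transiently transfected HepG2, harvested 24 h post-dose and measured by RT-PCR plus capillary electrophoresis.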

[6] = ATG_AP_2_CIS: Attagene CIS-FACTORIAL HepG2 Assay for human Activator Protein 2 (AP-2) (AID 2282932); settings: HepG2 AP-2 cis-reporter, Attagene transcription factor profiling; actives raise or lower the signal
Outline: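 HepG2 cells were transiently transfected with multiple cis-promoter reporter transcription units and dosed for 24 h. Reporter mRNA was measured by RT-PCR with capillary electrophoresis fluorescence; bidirectional fits relative to DMSO baseline.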

[7] = ATG_BRE_CIS: Attagene CIS-FACTORIAL HepG2 Assay for human Bone Morphogenetic Protein (BMP) Response Element (BRE) (AID 2282933); settings: HepG2 BMP response element reporter, Attagene transcription factor profiling; actives raise or lower the signal
Outline: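 Read-out: reporter mRNA induction quantified by RT-PCR and capillary electrophoresis after 24 h chemical exposure of transfected HepG2 cells. Endogenous factor activity on the BMP response element; gain or loss fitted against DMSO baseline.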

[8] = biological target: Retinoic acid receptor alpha (Homo sapiens) (UniProt P10276); test: ATG_DR5_RAR_CIS: Attagene CIS-FACTORIAL HepG2 Assay for human Retinoic Acid Receptor Alpha (RARE), DR5 submotif (AID 2282934); settings: HepG2 Attagene cis-factorial RARE DR5 reporter, mRNA; actives raise or lower the signal;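 on AC50: reporter responds to endogenous RAR alpha beta and gamma in HepG2 not RARA alone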
Sequence of Retinoic acid receptor alpha (Homo sapiens) (P10276 whole entry, looked up): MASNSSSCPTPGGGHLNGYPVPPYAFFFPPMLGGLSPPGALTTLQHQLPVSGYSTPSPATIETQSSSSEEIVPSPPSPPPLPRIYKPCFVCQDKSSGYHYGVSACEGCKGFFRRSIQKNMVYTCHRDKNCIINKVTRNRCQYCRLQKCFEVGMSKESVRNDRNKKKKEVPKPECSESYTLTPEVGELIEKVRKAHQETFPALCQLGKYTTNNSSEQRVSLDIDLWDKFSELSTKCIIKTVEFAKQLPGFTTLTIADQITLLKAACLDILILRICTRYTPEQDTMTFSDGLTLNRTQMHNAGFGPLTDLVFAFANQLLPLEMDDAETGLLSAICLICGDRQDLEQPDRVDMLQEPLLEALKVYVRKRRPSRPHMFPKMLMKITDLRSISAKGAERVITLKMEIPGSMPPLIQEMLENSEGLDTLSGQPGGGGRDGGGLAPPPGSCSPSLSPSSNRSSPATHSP
Outline: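 Endpoint fitted in both directions relative to DMSO as negative control. It reflects DR5 cis-element reporter mRNA induction in transiently transfected HepG2 cells, measured 24 h after dosing through RT-PCR and fluorescent capillary electrophoresis.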

[9] = biological target: Transcription factor E2F1 (Homo sapiens) (UniProt Q01094); test: ATG_E2F_CIS: Attagene CIS-FACTORIAL HepG2 Assay for human E2F Transcription Factor 1 (AID 2282935); settings: HepG2 Attagene cis-reporter, E2F reporter RNA transcripts; actives raise or lower the signal
Sequence of Transcription factor E2F1 (Homo sapiens) (Q01094 whole entry, looked up): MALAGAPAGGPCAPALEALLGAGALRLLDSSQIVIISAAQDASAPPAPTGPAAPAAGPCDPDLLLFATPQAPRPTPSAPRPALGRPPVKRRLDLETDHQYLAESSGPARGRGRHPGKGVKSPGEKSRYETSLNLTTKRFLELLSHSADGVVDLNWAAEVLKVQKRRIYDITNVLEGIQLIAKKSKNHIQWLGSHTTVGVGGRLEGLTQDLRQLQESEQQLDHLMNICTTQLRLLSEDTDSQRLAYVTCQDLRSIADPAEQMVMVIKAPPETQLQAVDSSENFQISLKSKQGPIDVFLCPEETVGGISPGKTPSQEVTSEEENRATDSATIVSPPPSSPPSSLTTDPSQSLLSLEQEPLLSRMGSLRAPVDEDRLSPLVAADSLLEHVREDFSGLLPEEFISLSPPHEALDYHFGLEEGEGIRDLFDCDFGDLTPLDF
Outline: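 HepG2 cells transiently transfected with multiplexed cis-element reporter units, dosed for 24 h. Reporter mRNA measured by RT-PCR, 6-FAM primer-extension labeling, HpaI digestion and capillary electrophoresis; bidirectional fit versus DMSO baseline.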

[10] = ATG_E_Box_CIS: Attagene CIS-FACTORIAL HepG2 Assay for human Enhancer Box (E-box) (AID 2282936); settings: HepG2 E-box cis-reporter transcription, actives raise or lower the signal
Outline: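 HepG2 cells transiently transfected with multiplexed cis-element reporter units sensing endogenous transcription factor activity; 24 h compound exposure. Reporter mRNA measured by RT-PCR, 6-FAM primer extension, HpaI digestion and capillary electrophoresis; bidirectional fit versus DMSO.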

[11] = ATG_M_61_CIS: Attagene CIS-FACTORIAL HepG2 Assay for M61 Transcription Factor (Internal Marker) (AID 2282937); settings: HepG2 Attagene CIS-FACTORIAL M61 internal marker reporter; actives raise or lower the signal
Outline: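 Cells were transfected with reporter units under cis-regulatory promoters, treated with chemicals for 24 h, then lysed for RNA. Reporter transcripts were quantified by RT-PCR and capillary electrophoresis, and activity was fitted bidirectionally against DMSO.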

[12] = ATG_EGR_CIS: Attagene CIS-FACTORIAL HepG2 Assay for human Early Growth Response 1 (EGR1) (AID 2282938); settings: HepG2 Attagene CIS-FACTORIAL EGR reporter mRNA; actives raise or lower the signal
Outline: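 Endogenous TF activity in HepG2 liver cells was gauged through cis-promoter reporter constructs transiently transfected. After 24 h dosing, reporter mRNA was quantified by RT-PCR and capillary electrophoresis, and curves fitted in both directions versus DMSO.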

[13] = ATG_M_19_CIS: Attagene CIS-FACTORIAL HepG2 Assay for M19 Transcription Factor (Internal Marker) (AID 2282939); settings: HepG2 Attagene CIS-FACTORIAL M19 internal marker reporter; actives raise or lower the signal
Outline: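 Readout: fluorescent reporter-transcript fragments by capillary electrophoresis after RT-PCR. Human HepG2 liver cells carried transfected MRTU constructs reporting endogenous transcription-factor activity; exposure 24 h. Gain or loss of signal fitted relative to DMSO.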

[14] = ATG_ERE_CIS: Attagene CIS-FACTORIAL HepG2 Assay for Estrogen Response Element (ERE) (AID 2282940); settings: HepG2 ERE cis-reporter, Attagene RNA transcript; actives raise or lower the signal
Outline: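 Readout: reporter mRNA induction by RT-PCR, FAM-labelled primer extension, HpaI digestion and capillary electrophoresis, 24 h after dosing transfected HepG2 cells. Endogenous transcription factors act on cis-element-regulated reporters. Gain or loss fitted against DMSO.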

[15] = biological target: Hepatocyte nuclear factor 3-beta (Homo sapiens) (UniProt Q9Y261); test: ATG_FoxA2_CIS: Attagene CIS-FACTORIAL HepG2 Assay for human Forkhead box A2 (FOXA2) (AID 2282942); settings: HepG2 cis-reporter transcription factor activity, 24 h; actives raise or lower the signal
Sequence of Hepatocyte nuclear factor 3-beta (Homo sapiens) (Q9Y261 whole entry, looked up): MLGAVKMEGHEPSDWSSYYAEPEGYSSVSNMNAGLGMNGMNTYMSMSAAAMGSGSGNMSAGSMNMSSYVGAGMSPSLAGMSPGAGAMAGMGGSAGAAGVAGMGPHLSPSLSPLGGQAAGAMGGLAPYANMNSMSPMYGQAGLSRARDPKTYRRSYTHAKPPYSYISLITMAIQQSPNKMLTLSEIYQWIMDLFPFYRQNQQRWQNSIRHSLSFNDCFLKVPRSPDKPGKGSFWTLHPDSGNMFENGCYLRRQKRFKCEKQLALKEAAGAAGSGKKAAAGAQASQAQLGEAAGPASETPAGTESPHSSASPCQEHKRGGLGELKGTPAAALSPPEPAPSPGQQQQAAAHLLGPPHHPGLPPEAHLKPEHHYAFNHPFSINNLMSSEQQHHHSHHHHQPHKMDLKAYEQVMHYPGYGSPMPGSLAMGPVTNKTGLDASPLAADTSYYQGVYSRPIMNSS
Outline: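 Endogenous transcription factor activity was read in HepG2 cells carrying transiently transfected cis-promoter reporter units. After 24 h dosing, reporter mRNA was quantified by RT-PCR and capillary electrophoresis, and values fitted bidirectionally versus DMSO.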

[16] = ATG_FoxO_CIS: Attagene CIS-FACTORIAL HepG2 Assay for human Forkhead box O (FoxO) (AID 2282943); settings: HepG2 Attagene cis-reporter, FoxO element, mRNA; actives raise or lower the signal
Outline: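 Values reflect reporter mRNA induction or loss in HepG2 cells 24 h post-dosing, fitted bidirectionally with DMSO as negative control and baseline. Detection used RT-PCR and fluorescence capillary electrophoresis.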

[17] = ATG_GATA_CIS: Attagene CIS-FACTORIAL HepG2 Assay for human GATA Binding Protein (AID 2282944); settings: HepG2 GATA cis-element reporter, Attagene multiplex mRNA; actives raise or lower the signal
Outline: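 Read-out: fluorescent reporter mRNA fragments resolved by capillary electrophoresis after RT-PCR. Human liver HepG2 cells carried transiently transfected cis-regulated reporter constructs; chemicals incubated 24 h; gain or loss of signal fitted relative to DMSO.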

[18] = ATG_GLI_CIS: Attagene CIS-FACTORIAL HepG2 Assay for human Zinc Finger Protein GLI1 (AID 2282945); settings: HepG2, Attagene cis-factorial reporter mRNA, GLI element; actives raise or lower the signal
Outline: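 HepG2 cells transiently transfected with cis-promoter multiplexed reporter units report endogenous transcription factor activity. After 24 h chemical exposure, reporter mRNA was quantified by RT-PCR, 6-FAM labelling, HpaI digestion and capillary electrophoresis, with bidirectional fitting against DMSO.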

[19] = ATG_AP_1_CIS: Attagene CIS-FACTORIAL HepG2 Assay for human Activator Protein 1 (AP-1) (AID 2282931); settings: HepG2 Attagene cis-factorial AP-1 reporter mRNA; actives raise or lower the signal
Outline: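 Endogenous transcription-factor activity in human HepG2 liver cells is read through a cis-promoter reporter transcript, sampled 24 h after dosing. Detection uses RT-PCR with capillary electrophoresis; values come from bidirectional fitting relative to DMSO.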

[20] = ATG_Ets_CIS: Attagene CIS-FACTORIAL HepG2 Assay for human Erythroblast Transformation Specific (ETS) (AID 2282941); settings: HepG2 ETS cis-reporter transcription, actives raise or lower the signal
Outline: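 HepG2 cells transiently transfected with cis-promoter reporter transcription units were dosed for 24 h; reporter mRNA was measured by RT-PCR, 6-FAM primer extension, HpaI digestion and capillary electrophoresis, with bidirectional fitting against DMSO baseline.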

Measured: AC50

Nc1c(S(=O)(=O)O)cc(Br)c2c1C(=O)c1ccccc1C2=O
active: [5] 9.82 µM | [14] 31.9 µM
not listed: [19] | [20]
inactive: all other assays above

O=C1c2ccccc2C(=O)c2c(O)ccc(O)c21
active: [3] 3.02 µM | [5] 0.296 µM | [10] 3.7 µM
not listed: [6] | [14]
inactive: all other assays above

CCC1(c2ccccc2)C(=O)NCNC1=O
not listed: [6] | [14] | [20]
inactive: all other assays above

CC(C)(CO)[C@@H](O)C(=O)NCCC(=O)O
not listed: [6] | [20]
inactive: all other assays above

CCCCCCOCCOCCO
not listed: [6] | [8] | [14]
inactive: all other assays above

CCc1cc(C(C)(C)C)c(O)c(C(C)(C)C)c1
active: [3] 53.9 µM | [4] 23.2 µM | [19] 63.7 µM | [10] 24.4 µM
not listed: [6] | [8] | [14] | [15]
inactive: all other assays above

C=COCCOCCOC=C
not listed: [6] | [14]
inactive: all other assays above

CC(=O)C1(C)CC2=C(CCCC2(C)C)CC1C (centres undefined)
inactive: [1] | [2] | [7] | [9] | [11] | [12] | [17]
active: [3] 76.8 µM | [4] 179 µM | [5] 126 µM | [19] 93.3 µM | [8] 100 µM | [10] 83.2 µM | [13] 157 µM | [15] 181 µM | [16] 100 µM | [18] 53.8 µM
